Assay outcomes as filed in PubChem BioAssay.
MARV entry inh: Marburg virus entry inhibition | Marburg virus pseudotyped entry inhibition, cell reporter | Potency, µM (series often up to 37.8 µM), inactives show at the highest dose activity change, negative = inhibition, usual class: inhibitors | 1.8% of 300,000 active | AID 540276; calls by dose curve; tested in HEK293 cells; further: potency means the concentration at half of the fitted maximal effect
Pf growth 48h: P. falciparum growth inhibition at 48 hours (one generation); P. falciparum luciferase growth in erythrocytes, 48 h; Potency, µM (series often up to 28.7 µM), for the others: top-dose activity change, negative = inhibition, most hits filed as inhibitors; 5.9% of 310,000 active; AID 504832; further: potency means the concentration at half of the fitted maximal effect
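Luciferase-expressing parasites in RBCs, 2% Hct / 0.1% parasitemia final; RPMI 1640 + 0.5% Albumax; 37 C, 5% CO2, one generation; luminescence read-out, lower signal = inhibition.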
HCV inh: blocks hepatitis C virus; Huh7.5.1 HCVcc-Cre infection, luciferase reporter, 44 h; Potency, µM (highest dose often 41.8 µM), for inactives: at the highest dose activity change, negative = inhibition, usual class: inhibitors; 3.4% of 340,000 active; AID 651820; further: potency means the concentration at half of the fitted maximal effect
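Seed cells (1,000/well) for 4 h; treat with compound and infect with HCVcc-Cre, moi about 0.5. Incubate 44 h, then detect luciferase activity.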
Pf growth 96h: inhibits malaria parasite growth, 96 h; P. falciparum luciferase reporter growth, 96 h; Potency, µM (top dose mostly 28.7 µM), inactives show at the top dose activity change, negative = inhibition, most hits filed as inhibitors; 6.9% of 320,000 active; further: potency means the concentration at half of the fitted maximal effect
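Cell-based qHTS: luciferase-tagged P. falciparum in erythrocytes (2% hematocrit, 0.05% parasitemia final) incubated with compounds for 96 hours, 37 C, 5% CO2; luciferase detection reagent then added and luminescence measured.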
Lassa entry inh: blocks Lassa virus binding to or entry into cells | Potency, µM (highest dose often 37.9 µM), without a hit: top-dose activity change, negative = inhibition, hits mostly inhibitors | Lassa virus pseudotype entry inhibition, cell reporter | 1.2% of 300,000 active | AID 540256; calls by dose curve; tested in HEK293 cells; further: potency means the concentration at half of the fitted maximal effect; nearly all actives have a fitted effect of over 50% in size
HCMV antiviral: inhibitors of human cytomegalovirus. activity change, negative = inhibition, % at 57.5 µM. 4.5% of 410,000 active. HFF cells, HCMV-luciferase reporter, 72 h; active compounds read low. AID 1259415; in the data active means activity change below about -60%; inconclusive means no clear call, values can overlap the other calls; inactive means above about -39%
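Cell-based, HFFs, 1000 cells/well, 16 h 37C; cpds in DMSO + HCMV-luc, MOI 1 PFU/cell; 72 h 37C; OneGlo luminescence after 5 min RT; norm. to buffer vs Salinomycin 10uM.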
Numbers without * were called inactive; i = inactive; u = inconclusive; x = not tested or not shown; [ ] = remark or other dose. Sampled rows, rich in hits. Any-hit rate of the full collection: about 14%. Unless noted, the call rests on the fitted dose curve; in most records, active means well fitted inhibition curve with a large enough effect; inconclusive means small, poorly fitted or top-dose-only effect, or another doubt; inactive means no such curve, though single readings can be large or run the other way. On the % scale 0 is the no-effect control and ±100 the full control effect.

SMILES	MARV entry inh	Pf growth 48h	HCV inh	Pf growth 96h	Lassa entry inh	HCMV antiviral
O=C(Nc1nnc(-c2ccccc2Cl)o1)c1ccc(S(=O)(=O)N2CCCCCC2)cc1	u	u	u	6%	u	x
CC1CCCN(S(=O)(=O)c2cc(C(=O)NCCc3ccc(S(N)(=O)=O)cc3)ccc2Cl)C1 (stereo not given)	x	x	7.9µM*	x	x	u
OCCN1CCN(c2cc(-c3ccccc3)c3ccccc3n2)CC1	u	u	u	13µM*	-6%	-63*
CC(=O)c1ccc(N2C(=O)CC(N3CCN(S(=O)(=O)c4ccc(C)c(C)c4)CC3)C2=O)cc1 (stereo not given)	x	x	18%	x	x	-4
CCOc1ccccc1OCCCOc1ccc([N+](=O)[O-])cc1Cl	-2%[46.1 µM]	u	13µM*	10µM*	11%	-18
Cc1cc2c(c(=O)n1Cc1ccccc1)C1O[C@](c3ccsc3)(Cc3cc(C#N)ccc31)O2	x	1.7µM*	x	22%[5.75 µM]	x	x
O=C(NCc1ccccc1)C1c2ccccc2OCC(=O)N1Cc1ccc2c(c1)OCO2 (stereo not given)	x	x	x	x	x	-9
COc1ccc(F)cc1-c1cc(C(=O)N2CCc3ccccc3C2)[nH]n1	x	x	x	x	x	9
COc1ccc(OC)c(-c2noc(N3CCN(c4ccc(Cl)cc4)CC3)n2)c1	x	x	x	x	-2%[46.1 µM]	-26
CCOc1ccccc1N1CCN(C2=C(NS(=O)(=O)c3cccs3)C(=O)c3ccccc3C2=O)CC1	-22%	10µM*	u	x	u	-20
O=[N+]([O-])c1ccc(S(=O)(=O)Nc2nnc(C(F)(F)F)s2)cc1	x	22%	11%	10µM*	x	15
O=C(Cc1cccs1)N1CCN(S(=O)(=O)c2ccccc2)CC1	-3%	14%	3%	13µM*	4%	6
CCCn1c(C)cc(C(=O)COc2ccc(C)nc2[N+](=O)[O-])c1C	u	22%	-27%	-26%	15%	-89*
CCOc1ccc(CNC(=O)CN2C(=O)C3CCCCN3c3ccc(C(=O)N4CCCC4)cc32)cc1 (stereo not given)	x	x	x	x	6%[46.1 µM]	-8
O=C(NCc1ccccc1Cl)C(=O)NCC(c1cccs1)S(=O)(=O)c1cccs1 (stereo not given)	x	x	x	x	u	-62*
CC1CCC(NCC(O)c2ccccc2)CC1 (stereo not given)	-27%	x	-20%	6.6µM*	0%	-36
COc1ccc(COCC(O)CN2CCN(S(=O)(=O)c3c(F)cccc3F)CC2)cc1OC (stereo not given)	-17%	x	35µM*	x	-19%	-5
C=CC[C@@H]1C=C[C@H](ON=C[C@@H](N[S+](=O)([O-])c2ccc(C)cc2)[C@H](C)C=CCC(=O)OC)[C@H](CO)O1	-14%[14.2 µM]	x	x	x	x	x
CCn1c(=O)c(C(=O)NCc2ccc(F)cc2)c(O)c2ccccc21	-21%[46.1 µM]	-3%	u	12µM*	u	-23
CCO[C@@H]1OC(C(N)=O)=C[C@H](c2ccc3c(c2)OCO3)[C@H]1CCCO	x	56%	16%	55%	x	-95*
CC(=O)N(Cc1cccnc1)c1nc2c(F)cc(F)cc2s1	x	x	x	x	-16%[46.1 µM]	0
Cc1ccccc1NC(=S)NNc1ncc(C(F)(F)F)cc1Cl	u	x	-5%	-102%	-39%	1
COc1cccc(NC(=O)c2nnn(Cc3ccc(OC)c(Br)c3)c2N)c1	-7%[46.1 µM]	x	x	x	-7%[46.1 µM]	2
CCn1c(=O)c2sccc2n2c(CCC(=O)Nc3ccc(F)cc3)nnc12	9%[46.1 µM]	x	x	x	-17%[46.1 µM]	3
Cc1cc(C)c2nc3sc(C(=O)N4CCOCC4)c(N)c3cc2c1	x	248%	u	i	x	-94*
SMILES	MARV entry inh	Pf growth 48h	HCV inh	Pf growth 96h	Lassa entry inh	HCMV antiviral
COc1cccc(C(=O)Nc2cccc(-c3nnc(-c4ccccc4)o3)c2)c1	x	x	u	x	x	4
COC(=O)C1(C)NC(c2ccc(O)cc2)C2C(=O)N(c3ccc4c(c3)OCCO4)C(=O)C21 (stereo not given)	5%	u	9%	55%	-3%	-73*
CC(C)n1cc(/C=C2/NC(=O)N(c3cccc(Cl)c3)C2=O)c2ccccc21	u	8.3µM*	u	9.3µM*	4%	1
O=C1NC(O)=NC1(c1ccccc1)c1ccccc1	u	x	x	x	2%	x
Cc1ccc(-n2ncc3c(N4CCCC4)ncnc32)c(C)c1	8%	-2%	6%	u	1%	74
CCOc1ccc(CCNC(=O)c2ccc(CSCc3ccccc3C)o2)cc1OCC	x	x	x	x	2%[46.1 µM]	-10
CC(Cc1ccsc1)NCc1cn[nH]c1-c1ccc(F)cc1F (stereo not given)	u	-16%	-2%	u	-4%	-24
Cc1cc(C)c(/C=C/c2onc(C)c2S(=O)(=O)N2CCC(C(=O)N3CCN(c4ccc(Cl)cc4)CC3)CC2)c(C)c1	x	x	x	x	u	12
O=C(NCc1ccc(F)cc1)C(c1ccccc1)N(CC1CCCO1)C(=O)Cn1nnc2ccccc21 (stereo not given)	-28%	8.3µM*	-3%	u	7%	-25
CC(C)Cn1c(=O)c2sccc2n2c(CCCC(=O)NCCc3ccccc3)nnc12	x	x	x	x	-2%[46.1 µM]	-23
O=C(Cn1c(=O)c2cccn2c2ccc(F)cc21)N1CCN(c2ccccc2)CC1	x	x	x	x	2%[46.1 µM]	78
O=C(O)CCC(=O)Nc1ccc(-n2ccc(C(F)(F)F)n2)cc1	18%[46.1 µM]	1.7µM*	20%	58%	1%[46.1 µM]	7
CN(C)C(=O)c1cccc(-c2cnc3cccnn23)c1	x	x	x	x	x	22
N#Cc1ccc(C(=O)OCC(=O)N2CCOCC2)cc1	4%[46.1 µM]	22%	1%	35%	8%	-17
COc1cc(NS(C)(=O)=O)ccc1Nc1c2ccccc2nc2ccccc12	0.73µM*	1µM*	0.89µM*	0.93µM*	0.58µM*	-97*
C=CCn1c(SCC(=O)Nc2cccnc2Cl)nnc1-c1ccc(Cl)cc1	0%	10%	-4%	37%	-30%	-37
Cc1nc2c(c(C)nn2-c2ccccc2)c(C)c1CCC(=O)Nc1ccccc1	13%[46.1 µM]	x	x	x	19%[46.1 µM]	1
